Composite z-score, composite Z-score and z-score data for six compounds are collected here from PubChem BioAssay.

The target in assay [1] is Albumin (Bos taurus) (UniProt P02769). Briefly: compounds binding labelled BSA control protein – biochemical, small-molecule microarray, Alexa647 label, 635/667 nm fluorescence, artefact control for SMM control protein annotation, profiling panel (AID 1118).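 Also: score merges 667 nm emission intensity and signal-to-noise per printed compound spot.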 To be noted: BSA-A647 binding, fluorescence 635 nm, higher = more signal.
The nature of assay [2]: probe aXIP binding to arrayed compounds – biochemical, NeuroSMM set, 635/667 nm fluorescence, primary screen (AID 1119).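 Also: probe is the protein aXip251-270 applied at 1 µg/mL to compound-printed slides; binding of probe to printed compounds measured as 667 nm fluorescence plus signal to noise.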 To be noted: small-molecule microarray, higher = more signal, called active from +8 up or from −8 down.
A short description of assay [3]: probe aNOTCH3 binding on compound microarray – biochemical, small-molecule microarray, 635/667 nm fluorescence, primary screen (AID 1120).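 Also: probe is a biotin-tagged antibody raised against NOTCH3 rather than NOTCH3 protein; score merges spot fluorescence near 667 nm with spot signal to noise.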 The following applies: higher = more signal.
The nature of assay [4]: probe aNOTCH2 binding on compound microarray – biochemical, small-molecule microarray, 635/667 nm fluorescence, primary screen (AID 1121).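 Also: score merges feature fluorescence read at 667 nm with its signal to noise.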 The following applies: higher = more signal.
Assay [5] deals with Carbonic anhydrase 2 (Homo sapiens) (UniProt P00918). In words: compounds binding carbonic anhydrase 2 – biochemical, small-molecule microarray, Alexa647-labelled CAII, profiling panel (AID 1122). The following applies: CAII-A647 binding fluorescence, higher = more signal.
Assay [6] is described as follows: COS7 lysate on small-molecule microarray, probe aHis, 635 nm (AID 1123).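 Also: z-score combines 667nm fluorescence intensity with signal-to-noise per printed compound spot.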 The following applies: COS7 cell lysate, fluorescence, higher = more signal.
Assay [7] in a line: probe aLAP1 signal on lysate-treated microarray – cell lysate, small-molecule microarray, COS7 lysate, primary screen (AID 1124).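 Also: lysate comes from COS7 cells expressing LAP1 and is applied at 0.3 µg/mL; score merges spot fluorescence near 667 nm with signal-to-noise over triplicate slides.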 To be noted: probe aLAP1, fluorescence, higher = more signal.
In assay [8] the test system is Sam68 (KHDRBS1). Briefly: compounds binding KHDRBS1 protein – biochemical, small-molecule microarray, 635 nm fluorescence, primary screen (AID 1125).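 Also: score merges 667 nm channel intensity with signal to noise over triplicate slides.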 To be noted: higher = more signal.
Assay [9] has as its system Chordin-like protein 2 (CHRDL2). Briefly: compounds binding chordin-like 2 – biochemical, small-molecule microarray, 635 nm fluorescence, primary screen (AID 1126).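 Also: printed compound slides probed with Chrdl2 protein at 4 µg/mL for 1 h at 4 C; score merges 667 nm emission intensity with signal to noise over three replicate slides.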 The following applies: fluorescence 635 nm, higher = more signal.
The target in assay [10] is Concanavalin-A (Canavalia ensiformis) (UniProt P02866). In words: compounds binding concanavalin A lectin – biochemical, small-molecule microarray, Alexa647 label, 635 nm, artefact control for SMM control protein annotation, primary screen (AID 1127).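 Also: z combines 667 nm emission intensity with signal-to-noise across three replicate slides.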 The following applies: ConA-A647 binding fluorescence, higher = more signal.
The nature of assay [11]: compounds binding Alexa647 anti-His antibody – biochemical, small-molecule microarray, 635 nm fluorescence, artefact control for SMM control protein annotation, primary screen (AID 1128).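 Also: score merges feature fluorescence with signal-to-noise for each printed compound spot.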 The following applies: higher = more signal.
The subject of assay [12] is Human papillomavirus type 1a E7 protein (residues 1-88). Briefly: HPV1a E7 small-molecule binders, primary screen, biochemical, small-molecule microarray, residues 1-88, 635 nm (AID 1129). To be noted: small-molecule microarray binding, fluorescence 635 nm; higher = more signal.
In assay [13] the target is Focal adhesion kinase 1 (Homo sapiens) (UniProt Q05397). In words: PTK2 protein binding on printed compound slides – biochemical, small-molecule microarray, 635/667 nm fluorescence, BSA, DTT, primary screen (AID 1130).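 Also: composite of spot emission at 667 nm and signal to noise over triplicate slides.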 To be noted: 635 nm fluorescence, higher = more signal.
Assay [14] concerns Fibrinogen (Alexa647-labelled). In words: Alexa647-fibrinogen binding to printed small molecules – biochemical, small-molecule microarray, 635/667 nm fluorescence, artefact control for SMM control-protein annotation, profiling panel (AID 1131).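 Also: z-score merges 667 nm fluorescence with per-spot signal-to-noise over triplicate slides.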 The following applies: fibrinogen-A647 binding fluorescence, higher = more signal.
For assay [15], the target named is Follistatin (Homo sapiens) (UniProt P19883). In words: FST protein binding to printed compounds – biochemical, small-molecule microarray, 635/667 nm fluorescence, primary screen (AID 1132). To be noted: 635 nm fluorescence, higher = more signal.
Assay [16] has as its target Fibroblast growth factor 2 (Homo sapiens) (UniProt P09038). In words: basic fibroblast growth factor binding to printed compounds – biochemical, small-molecule microarray, 635/667 nm fluorescence, primary screen (AID 1133). To be noted: FGF2, fluorescence 635/667, higher = more signal.
A short description of assay [17]: JC-1 mitochondrial potential readout, lung cancer cells – cell-based, A549, JC-1 fluorescence, basal, 24 h, 100 nL, profiling panel (AID 1138).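 Also: A549 lung adenocarcinoma cells under basal conditions with no added stimulus; test concentration not given here.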 To be noted: higher = more signal.
Assay [18] deals with Lefty1. In words: Lefty1 protein binding to printed compounds – biochemical, small-molecule microarray, 635/667 nm fluorescence, primary screen (AID 1139). To be noted: fluorescence 635/667, higher = more signal.
Assay [19] concerns wheat germ agglutinin (Triticum aestivum), Alexa647-labelled. Briefly: Alexa647-WGA lectin binding to printed small molecules – biochemical, small-molecule microarray, 635/667 nm fluorescence, artefact control for SMM control-protein annotation, profiling panel (AID 1140).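 Also: score merges 667 nm feature emission with signal to noise over triplicate slides.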 The following applies: WGA-A647 binding, 635 nm fluorescence, higher = more signal.
Assay [20] addresses Luciferin 4-monooxygenase (Photinus pyralis) (UniProt P08659). In words: inhibition of purified Photinus pyralis luciferase – biochemical, luminescence, purified enzyme, 2006 set, primary screen (AID 1141).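 Also: cell-free assay with purified firefly luciferase at 100 ng per well in PBS; test concentration not given here.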 To be noted: purified firefly luciferase, SteadyGlo luminescence, 30 min; higher = more signal, called active from +8 up or from −8 down.

Active and inactive are the calls of the source.

Concanavalin-A (Canavalia ensiformis), sequence (P02866 whole entry, looked up): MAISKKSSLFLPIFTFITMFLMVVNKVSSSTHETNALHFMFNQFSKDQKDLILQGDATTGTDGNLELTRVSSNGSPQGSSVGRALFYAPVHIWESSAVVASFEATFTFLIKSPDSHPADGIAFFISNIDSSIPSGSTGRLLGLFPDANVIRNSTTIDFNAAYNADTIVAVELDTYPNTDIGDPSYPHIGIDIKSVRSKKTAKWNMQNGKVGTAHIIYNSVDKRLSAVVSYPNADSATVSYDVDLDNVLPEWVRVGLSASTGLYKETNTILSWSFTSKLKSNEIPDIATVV
Fibroblast growth factor 2 (Homo sapiens), sequence (P09038 whole entry, looked up): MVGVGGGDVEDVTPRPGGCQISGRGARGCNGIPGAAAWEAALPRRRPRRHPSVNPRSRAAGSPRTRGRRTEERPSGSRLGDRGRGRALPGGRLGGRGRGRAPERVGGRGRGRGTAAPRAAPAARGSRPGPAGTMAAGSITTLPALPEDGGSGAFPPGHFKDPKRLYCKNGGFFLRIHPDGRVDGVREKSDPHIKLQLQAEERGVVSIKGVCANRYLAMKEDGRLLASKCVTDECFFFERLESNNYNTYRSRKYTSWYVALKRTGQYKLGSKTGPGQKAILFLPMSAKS
Focal adhesion kinase 1 (Homo sapiens), sequence (Q05397 whole entry, looked up): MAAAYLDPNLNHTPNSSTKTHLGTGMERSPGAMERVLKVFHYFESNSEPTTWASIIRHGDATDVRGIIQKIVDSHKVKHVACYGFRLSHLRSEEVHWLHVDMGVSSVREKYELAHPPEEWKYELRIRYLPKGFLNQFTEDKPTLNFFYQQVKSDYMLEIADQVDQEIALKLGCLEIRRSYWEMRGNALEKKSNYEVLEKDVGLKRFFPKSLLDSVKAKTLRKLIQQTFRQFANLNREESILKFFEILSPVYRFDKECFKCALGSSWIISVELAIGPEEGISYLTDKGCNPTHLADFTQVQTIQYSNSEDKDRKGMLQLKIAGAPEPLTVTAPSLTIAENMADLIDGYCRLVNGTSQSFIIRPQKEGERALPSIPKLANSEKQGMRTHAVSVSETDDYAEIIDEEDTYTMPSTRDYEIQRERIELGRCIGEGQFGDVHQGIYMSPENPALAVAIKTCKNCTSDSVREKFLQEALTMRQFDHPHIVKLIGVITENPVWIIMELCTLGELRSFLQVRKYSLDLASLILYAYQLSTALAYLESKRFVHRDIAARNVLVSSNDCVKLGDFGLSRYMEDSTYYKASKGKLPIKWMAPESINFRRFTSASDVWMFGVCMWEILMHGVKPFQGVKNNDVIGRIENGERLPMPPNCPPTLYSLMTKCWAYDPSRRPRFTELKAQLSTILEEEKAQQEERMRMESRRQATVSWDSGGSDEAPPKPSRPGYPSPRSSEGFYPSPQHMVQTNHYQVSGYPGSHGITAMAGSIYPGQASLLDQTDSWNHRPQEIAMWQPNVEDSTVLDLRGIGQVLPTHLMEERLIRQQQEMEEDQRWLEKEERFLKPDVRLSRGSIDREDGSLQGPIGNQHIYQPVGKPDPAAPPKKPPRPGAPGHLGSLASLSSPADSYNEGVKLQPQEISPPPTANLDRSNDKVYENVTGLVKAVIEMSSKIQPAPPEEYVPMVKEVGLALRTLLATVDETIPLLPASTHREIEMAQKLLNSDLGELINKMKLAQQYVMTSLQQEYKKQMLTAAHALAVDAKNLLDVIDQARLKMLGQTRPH
Albumin (Bos taurus), sequence (P02769 whole entry, looked up): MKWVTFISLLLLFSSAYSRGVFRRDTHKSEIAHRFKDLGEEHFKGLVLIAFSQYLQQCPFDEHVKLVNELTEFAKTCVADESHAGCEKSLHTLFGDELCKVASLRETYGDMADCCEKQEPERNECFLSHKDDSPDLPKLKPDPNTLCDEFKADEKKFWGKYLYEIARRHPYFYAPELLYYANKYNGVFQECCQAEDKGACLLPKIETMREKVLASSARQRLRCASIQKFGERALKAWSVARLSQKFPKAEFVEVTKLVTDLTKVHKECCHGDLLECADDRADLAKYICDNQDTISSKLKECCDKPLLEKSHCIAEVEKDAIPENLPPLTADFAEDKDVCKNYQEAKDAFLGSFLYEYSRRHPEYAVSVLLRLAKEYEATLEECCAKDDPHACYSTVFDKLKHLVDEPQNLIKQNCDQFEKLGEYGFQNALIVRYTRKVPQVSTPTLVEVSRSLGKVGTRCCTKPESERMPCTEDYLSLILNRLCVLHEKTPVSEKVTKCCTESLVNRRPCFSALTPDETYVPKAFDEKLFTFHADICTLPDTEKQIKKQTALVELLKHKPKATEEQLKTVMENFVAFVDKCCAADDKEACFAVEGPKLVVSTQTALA
Luciferin 4-monooxygenase (Photinus pyralis), sequence (P08659 whole entry, looked up): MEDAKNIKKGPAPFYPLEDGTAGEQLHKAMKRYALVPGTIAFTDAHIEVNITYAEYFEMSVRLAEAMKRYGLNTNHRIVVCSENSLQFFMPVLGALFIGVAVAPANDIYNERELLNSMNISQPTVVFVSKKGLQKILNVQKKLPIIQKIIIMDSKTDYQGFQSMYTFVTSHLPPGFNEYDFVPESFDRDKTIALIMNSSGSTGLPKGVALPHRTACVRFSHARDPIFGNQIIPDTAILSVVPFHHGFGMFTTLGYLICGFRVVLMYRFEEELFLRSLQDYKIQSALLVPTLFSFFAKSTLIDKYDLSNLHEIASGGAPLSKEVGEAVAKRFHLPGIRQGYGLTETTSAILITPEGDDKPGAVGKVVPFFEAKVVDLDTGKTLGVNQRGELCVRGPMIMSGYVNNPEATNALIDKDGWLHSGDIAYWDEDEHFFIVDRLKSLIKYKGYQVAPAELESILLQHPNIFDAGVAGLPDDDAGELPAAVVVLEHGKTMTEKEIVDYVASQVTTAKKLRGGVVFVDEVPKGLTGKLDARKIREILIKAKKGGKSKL
Follistatin (Homo sapiens), sequence (P19883 whole entry, looked up): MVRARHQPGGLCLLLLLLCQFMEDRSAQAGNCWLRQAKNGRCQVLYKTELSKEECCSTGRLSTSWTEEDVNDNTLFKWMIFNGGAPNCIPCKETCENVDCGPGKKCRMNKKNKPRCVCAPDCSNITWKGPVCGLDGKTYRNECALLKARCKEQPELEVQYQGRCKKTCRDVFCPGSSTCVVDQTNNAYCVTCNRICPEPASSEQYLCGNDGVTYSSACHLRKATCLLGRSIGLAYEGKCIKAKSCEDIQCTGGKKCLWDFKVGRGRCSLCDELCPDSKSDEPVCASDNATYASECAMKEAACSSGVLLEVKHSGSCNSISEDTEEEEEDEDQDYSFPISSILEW

Regarding `COC(=O)[C@@]1(Cc2ccc(OC)cc2)[C@H]2c3cc(C(=O)N(C)C)n(CCc4ccccn4)c3C[C@H]2CN1C(=O)c1ccccc1`, the composite z-score in [1] came out at 0.928; in assay [3], 1.28; in assay [4], 0.689; in assay [5], 0.461; in assay [6], 1.06; in [7], 0.272. Moreover, the composite z-score was 0.221 in assay [8]; -0.764 in assay [9]; -0.138 in assay [10]; 0.429 in assay [11]; 0.815 in assay [12]; 0.933 in assay [13]. Further, the composite z-score in assay [14] was -1.04; in [15], 0.0679; in assay [16], -0.162; in assay [18], -0.919; in assay [19], 0.698. The composite Z-score in assay [2] was -0.0712 (inactive). Besides, the results for the z-score in [17] and in [20] were -0.267 and 1.49 (inactive), respectively.
Turning to `O=C1N(Cc2ccccc2)c2ccccc2[C@@H]2OC(c3ccc(OCCCO)cc3)=N[C@]12CCS(=O)(=O)c1ccccc1`, the composite z-score in assay [1] was 0.272; in assay [3] it was 0.147; in assay [4], -0.0079; in assay [5] it was 0.626; in assay [6], 2.52; in assay [7], -0.276. The composite z-score is 0.895 in assay [8]; 0.0187 in assay [9]; 1.14 in [10]; 0.218 in [11]; 1.2 in assay [12]; 0.564 in assay [13]. For the same compound, the composite z-score in [14] was found to be 0.92; in [15] it was 1.15; in assay [16] it was 0.311; in assay [18] it was 0.0829; in assay [19], 1.19. Moreover, the composite Z-score in assay [2] was 1.29 (inactive). The z-score in [17] is -0.311; in assay [20], -1.45 (inactive).
As to `CC(C)C(O)C1C=CC2C(=O)N(c3ccccc3)C(=O)C2N1Nc1ccc([N+](=O)[O-])cc1` (stereo not given), the composite z-score in assay [1] is 0.963; in [3], 1.2; in [4] it was 0.185; in [5], 0.719; in [6], 1.84; in [7], 0.894. For the same compound, the composite z-score was 1.13 in assay [8]; -0.565 in assay [9]; 0.726 in assay [10]; 0.663 in assay [11]; 1.17 in assay [12]; 0.774 in assay [13]. Moreover, the composite z-score is 0.954 in assay [14]; -0.197 in [15]; -0.378 in [16]; -0.0809 in assay [18]; 1.01 in assay [19]. In assay [2], the composite Z-score is 2.65 (inactive). In addition, the z-score in [17] was -0.0625; in assay [20] it was 1.18 (inactive).
`Cc1ccc(S[C@]2(C(=O)NCCCN(C)C)CC(=O)N(Cc3cc(C(F)(F)F)cc(C(F)(F)F)c3)[C@@H]2c2ccc(CO)cc2I)cc1`: the composite z-score in assay [1] was -0.39; in assay [3], 0.462; in assay [4] it was -0.0492; in [5], 0.773; in [6], 0.961; in assay [7], 0.135. The composite z-score in [8] was 0.375; in assay [9] it was -0.395; in assay [10], -1.79; in assay [11], 0.336; in assay [12], -0.77; in assay [13] it was -0.0785. The composite z-score was -0.604 in assay [14]; -0.816 in assay [15]; -0.862 in [16]; -0.536 in assay [18]; 0.0799 in assay [19]. For the same compound, the composite Z-score in [2] is -0.86 (inactive). Also, the z-score in [17] is 0.197; in assay [20] it was 0.828 (inactive).
Take `CCCC[C@@H]1C[C@H]1[C@@H](NC(=O)c1ccco1)c1ccccc1C(F)(F)F`: the composite z-score amounted to 0.706 in assay [1]; 1.91 in assay [3]; 0.752 in [4]; 0.561 in [5]; 1.09 in [6]; 0.451 in assay [7]. In addition, the composite z-score in [8] is -0.215; in assay [9], 0.23; in [10] it was 0.418; in [11], -0.422; in [12], 0.0662; in [13], 0.57. The composite z-score in [14] is 0.349; in assay [15], 0.674; in assay [16] it was -0.527; in assay [18] it was -0.302; in assay [19], 1.15. For the same compound, the composite Z-score in assay [2] was -0.234 (inactive). Further, the z-score is -0.914 in [17] and 1.8 (inactive) in [20].
Consider `COC(=O)[C@@]1(Cc2ccccc2)[C@H]2c3cc(C(=O)N(C)C)n(Cc4ccsc4Br)c3C[C@H]2CN1C(=O)c1ccccc1`, for which the composite z-score in [1] is 0.928; in assay [3], 0.501; in assay [4], -0.0597; in assay [5], 0.586; in [6] it was 2.66; in [7], -0.0415. Besides, the composite z-score is 1.21 in [8]; -1.03 in assay [9]; 0.883 in assay [10]; 1.18 in assay [11]; 1.24 in [12]; 0.483 in [13]. Further, the composite z-score is 0.834 in [14]; 0.797 in [15]; -0.535 in assay [16]; -0.143 in assay [18]; 0.948 in assay [19]. Moreover, the composite Z-score in assay [2] is -0.502 (inactive). For the same compound, the z-score in assay [17] is 1.04; in assay [20] it was 0.78 (inactive).
